# In PubChem BioAssay (NCATS):
# Where “and” joins values, the source holds several entries; their conditions need not be identical. Equal values may be shown once. Results filed as inconclusive are left out. A call without a number means that no potency is given here. Calls of active or inactive are those of the source. Unless noted, calls come from the whole dose curve; as a rule, active = well fitted curve in the direction sought with a large enough effect; inconclusive = small, poorly fitted or top-dose-only effect, or another doubt; inactive = no such curve, though single readings can be large; an effect the other way counts as inactive or inconclusive.
# Legend:
# [1] = biological target: Methanococcus maripaludis chaperonin (MmCpn) (UniProt Q6LX38); assay: High-Throughput Screening for Modulators of Cytosolic Chaperonin Activity: MmCpn Primary Screen (AID 488978);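 note: 50 nM MmCpn enzyme hydrolysing 30 µM ATP at 37 °C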
# How it was run: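 ATPase activity of 50 nM MmCpn was assayed with 30 uM ATP, 10 minutes at 37C, after a 5 min compound preincubation at room temperature. ADP production was read as HTRF emission at 590 and 665 nm.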
# [2] = biological target: Thyrotropin receptor (Homo sapiens) (UniProt P16473); assay: qHTS Assay for Antagonists of the Thyroid Stimulating Hormone Receptor (AID 488980); note: series mostly up to about 58 µM
# How it was run: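 Inhibition of cAMP raised by EC80 TSH (4 nM final) was read by HTRF, with lysate cAMP competing against cAMP-d2 for cryptate antibody after 30 min at room temperature. The cells were transfected HEK293 held in phosphodiesterase inhibitor RO 20-1724 at 70 uM.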
# [3] = biological target: D(1A) dopamine receptor (Homo sapiens) (UniProt P21728); assay: HTS Assay for Allosteric Agonists of the Human D1 Dopamine Receptor: Primary Screen for Agonists (AID 488981)
# How it was run: (§1)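 Calcium flux in an inducible, force-coupled HEK293 Trex D1 line (overnight at 30 C): agonist mode is the 180 s kinetic read after compound; potentiator mode is the following 180 s read after dopamine at EC20.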
# [4] = biological target: D(1A) dopamine receptor (Homo sapiens) (UniProt P21728); assay: HTS Assay for Allosteric Agonists of the Human D1 Dopamine Receptor: Primary Screen for Potentiators (AID 488982)
# How it was run: as §1
# [5] = biological target: D(1A) dopamine receptor (Homo sapiens) (UniProt P21728); assay: HTS Assay for Allosteric Agonists of the Human D1 Dopamine Receptor: Primary Screen for Antagonists (AID 488983);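 note: calcium flux response to an EC80 dopamine challenge measured with no-wash dye; nearly all actives have a fitted effect of over 65% in size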; note: potency is the fitted concentration of half-maximal effect
# How it was run: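 In this primary screen, compounds are applied to calcium-dye-loaded HEK293 T-REx cells with force-coupled D1 expression induced overnight at 30 C. An EC80 of dopamine follows the 180 s compound phase, and calcium is monitored for a further 180 s.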
# [6] = Validation screen for small molecules that induce genotoxicity in human embryonic kidney (HEK293T) cells expressing luciferase-tagged ELG1 (AID 493106); note: potency is the fitted concentration of half-maximal effect
# How it was run: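 In this validation screen, increased ELG1-luciferase signal flags compounds causing genetic stress. HEK293T reporter cells are treated 16 hr (37 °C, 5% CO2), developed with ONE-Glo for 30 min at room temperature, and imaged on a CCD-based reader.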
# [7] = biological target: ATPase family AAA domain-containing protein 5 (Homo sapiens) (UniProt Q96QE3); assay: Validation screen for small molecules that inhibit ELG1-dependent DNA repair in human embryonic kidney (HEK293T) cells expressing luciferase-tagged ELG1 (AID 493107);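 note: cells co-treated with the DNA-damaging agent 5-fluorouridine alongside compound; series mostly up to about 46 µM; inhibitors lower the ELG1-luciferase luminescence signal; nearly all actives have a fitted effect of over 70% in size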
# How it was run: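 Compounds reducing 5-fluorouridine-driven ELG1-luciferase signal in HEK293T cells were scored; exposure lasted 16 hr at 37 °C with luminescence detected via ONE-Glo.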
# [8] = Nrf2 qHTS screen for inhibitors: Validation (AID 493153; active = well fitted inhibition curve with a large enough effect in the main read-out, with a control signal flat, not every such curve was filed as active); details: viability change: measured here: cytotoxicity max response
# How it was run: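 In this counterscreened reporter format, each well gives two signals: CellTiter-Fluor fluorescence for cytotoxicity and ARE-luciferase luminescence for Nrf2 function. A549 ARE_Fluc cells in 5% FBS OPTI-MEM were exposed to compound titrations for 18-24 h.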
# [9] = biological target: Thyrotropin-releasing hormone receptor (Homo sapiens) (UniProt P34981); assay: qHTS for Small Molecule Agonists and Allosteric Enhancers of Human TRH Receptor: Validation Screen for Agonists (AID 493127;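 active = calcium activation more than 3 SD above the typical response in the agonist read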;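 note: intracellular calcium rise by fluo-8 fluorescence before TRH EC20 addition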); details: TRH receptor agonist cell assay; at 2 µM; stronger effect = higher value
# How it was run: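 Kinetic fluorescence assay of agonist-induced calcium release: overnight-plated TRHR cells, room-temperature fluo-8 loading, baseline then compound addition with per-second reads.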
# [10] = biological target: ATP-dependent 6-phosphofructokinase (Trypanosoma brucei brucei) (UniProt O15648); assay: qHTS Assay to Find Inhibitors of T. brucei phosphofructokinase: hit validation (AID 492961);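 note: luminescence reports ADP formed as PFK phosphorylates fructose-6-phosphate with ATP; series mostly up to about 51 µM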
# How it was run: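 ADP-Glo luminescence read-out of ADP formed by 1.25 nM PFK from 0.1 mM ATP and 0.5 mM F6P (TEA pH 8.0, 45 min, RT). Compounds titrated; activity normalized to no-enzyme and full-enzyme controls.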
# Sequence of ATPase family AAA domain-containing protein 5 (Homo sapiens) (Q96QE3 whole entry, looked up, the tested form may be a part): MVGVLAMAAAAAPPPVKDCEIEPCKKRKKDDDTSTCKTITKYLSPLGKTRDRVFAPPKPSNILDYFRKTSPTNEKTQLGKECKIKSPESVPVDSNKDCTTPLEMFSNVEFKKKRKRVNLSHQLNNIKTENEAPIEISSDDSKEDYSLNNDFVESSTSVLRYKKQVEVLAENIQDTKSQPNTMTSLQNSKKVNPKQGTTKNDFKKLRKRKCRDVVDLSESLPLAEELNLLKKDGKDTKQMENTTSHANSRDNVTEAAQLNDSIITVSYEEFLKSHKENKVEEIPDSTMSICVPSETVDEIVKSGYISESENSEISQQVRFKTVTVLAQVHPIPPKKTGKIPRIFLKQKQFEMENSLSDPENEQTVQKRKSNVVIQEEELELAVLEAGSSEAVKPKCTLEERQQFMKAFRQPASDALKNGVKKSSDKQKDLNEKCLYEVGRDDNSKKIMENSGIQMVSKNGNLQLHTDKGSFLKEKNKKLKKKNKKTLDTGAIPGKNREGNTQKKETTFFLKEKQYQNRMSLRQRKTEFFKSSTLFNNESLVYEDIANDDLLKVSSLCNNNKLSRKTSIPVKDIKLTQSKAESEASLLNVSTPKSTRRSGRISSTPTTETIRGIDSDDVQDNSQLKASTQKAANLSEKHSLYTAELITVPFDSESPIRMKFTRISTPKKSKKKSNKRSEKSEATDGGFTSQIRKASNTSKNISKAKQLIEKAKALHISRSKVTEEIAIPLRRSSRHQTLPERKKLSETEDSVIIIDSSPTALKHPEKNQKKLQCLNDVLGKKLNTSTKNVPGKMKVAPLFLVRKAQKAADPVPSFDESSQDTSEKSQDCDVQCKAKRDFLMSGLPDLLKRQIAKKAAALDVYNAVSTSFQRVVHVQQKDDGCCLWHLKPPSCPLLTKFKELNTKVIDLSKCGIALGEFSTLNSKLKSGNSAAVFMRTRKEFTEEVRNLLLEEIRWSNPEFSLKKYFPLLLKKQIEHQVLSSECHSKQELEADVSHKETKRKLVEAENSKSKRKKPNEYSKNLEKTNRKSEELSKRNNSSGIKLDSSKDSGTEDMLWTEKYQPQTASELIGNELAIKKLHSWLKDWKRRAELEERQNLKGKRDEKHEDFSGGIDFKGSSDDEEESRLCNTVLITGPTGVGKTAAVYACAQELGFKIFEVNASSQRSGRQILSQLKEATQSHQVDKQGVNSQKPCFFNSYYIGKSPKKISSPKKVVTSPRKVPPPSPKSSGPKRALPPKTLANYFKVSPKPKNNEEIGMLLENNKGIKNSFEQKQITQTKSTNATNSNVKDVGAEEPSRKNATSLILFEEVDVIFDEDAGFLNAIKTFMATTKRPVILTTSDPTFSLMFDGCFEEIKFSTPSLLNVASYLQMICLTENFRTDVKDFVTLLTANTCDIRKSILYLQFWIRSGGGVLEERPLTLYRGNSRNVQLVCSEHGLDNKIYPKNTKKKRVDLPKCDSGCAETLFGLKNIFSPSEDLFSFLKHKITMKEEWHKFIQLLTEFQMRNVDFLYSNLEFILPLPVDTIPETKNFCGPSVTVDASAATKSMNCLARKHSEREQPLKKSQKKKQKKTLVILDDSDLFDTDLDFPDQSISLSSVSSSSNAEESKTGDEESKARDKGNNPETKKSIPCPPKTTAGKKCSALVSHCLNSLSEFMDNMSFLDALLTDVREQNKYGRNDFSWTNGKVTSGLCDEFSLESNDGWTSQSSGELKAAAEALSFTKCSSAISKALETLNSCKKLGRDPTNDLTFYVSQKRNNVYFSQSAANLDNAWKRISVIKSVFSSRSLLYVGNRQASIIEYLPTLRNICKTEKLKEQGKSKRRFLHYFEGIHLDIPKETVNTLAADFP
# Sequence of ATP-dependent 6-phosphofructokinase (Trypanosoma brucei brucei) (O15648 whole entry, looked up): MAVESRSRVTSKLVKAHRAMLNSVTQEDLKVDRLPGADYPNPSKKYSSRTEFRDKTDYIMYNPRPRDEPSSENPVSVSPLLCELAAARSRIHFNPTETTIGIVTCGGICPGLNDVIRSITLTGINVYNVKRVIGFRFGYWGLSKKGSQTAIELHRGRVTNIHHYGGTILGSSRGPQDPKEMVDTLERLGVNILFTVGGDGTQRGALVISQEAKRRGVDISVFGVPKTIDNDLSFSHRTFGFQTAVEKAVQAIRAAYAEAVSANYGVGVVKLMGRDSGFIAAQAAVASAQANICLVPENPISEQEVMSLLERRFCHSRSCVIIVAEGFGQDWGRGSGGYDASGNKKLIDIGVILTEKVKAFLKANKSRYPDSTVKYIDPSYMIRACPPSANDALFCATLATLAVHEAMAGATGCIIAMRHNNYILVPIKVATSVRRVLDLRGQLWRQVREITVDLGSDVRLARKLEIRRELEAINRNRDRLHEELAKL
# Sequence of Thyrotropin-releasing hormone receptor (Homo sapiens) (P34981 whole entry, looked up): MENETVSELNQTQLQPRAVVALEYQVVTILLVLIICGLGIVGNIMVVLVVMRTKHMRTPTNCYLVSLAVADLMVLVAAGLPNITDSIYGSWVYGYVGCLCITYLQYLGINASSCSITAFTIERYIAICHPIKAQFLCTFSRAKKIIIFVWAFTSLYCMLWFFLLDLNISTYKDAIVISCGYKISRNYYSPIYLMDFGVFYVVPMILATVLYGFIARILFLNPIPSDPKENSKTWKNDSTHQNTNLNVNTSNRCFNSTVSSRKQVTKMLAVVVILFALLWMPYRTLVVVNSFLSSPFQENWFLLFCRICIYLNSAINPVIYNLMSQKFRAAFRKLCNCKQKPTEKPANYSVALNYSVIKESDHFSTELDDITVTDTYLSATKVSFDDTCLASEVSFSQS
# Sequence of D(1A) dopamine receptor (Homo sapiens) (P21728 whole entry, looked up): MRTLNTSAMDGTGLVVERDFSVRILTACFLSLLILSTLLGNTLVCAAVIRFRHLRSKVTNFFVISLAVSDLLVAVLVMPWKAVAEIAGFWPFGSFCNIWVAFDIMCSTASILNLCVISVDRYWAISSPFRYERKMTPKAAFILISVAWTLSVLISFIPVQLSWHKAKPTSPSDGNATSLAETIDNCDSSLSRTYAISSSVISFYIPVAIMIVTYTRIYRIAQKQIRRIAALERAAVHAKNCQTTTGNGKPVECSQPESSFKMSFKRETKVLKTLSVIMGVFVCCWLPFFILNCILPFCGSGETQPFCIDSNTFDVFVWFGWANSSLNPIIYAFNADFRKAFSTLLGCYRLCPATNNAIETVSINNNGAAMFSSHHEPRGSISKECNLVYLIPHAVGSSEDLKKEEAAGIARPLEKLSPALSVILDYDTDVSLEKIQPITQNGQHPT
# Sequence of Methanococcus maripaludis chaperonin (MmCpn) (Q6LX38 1-543): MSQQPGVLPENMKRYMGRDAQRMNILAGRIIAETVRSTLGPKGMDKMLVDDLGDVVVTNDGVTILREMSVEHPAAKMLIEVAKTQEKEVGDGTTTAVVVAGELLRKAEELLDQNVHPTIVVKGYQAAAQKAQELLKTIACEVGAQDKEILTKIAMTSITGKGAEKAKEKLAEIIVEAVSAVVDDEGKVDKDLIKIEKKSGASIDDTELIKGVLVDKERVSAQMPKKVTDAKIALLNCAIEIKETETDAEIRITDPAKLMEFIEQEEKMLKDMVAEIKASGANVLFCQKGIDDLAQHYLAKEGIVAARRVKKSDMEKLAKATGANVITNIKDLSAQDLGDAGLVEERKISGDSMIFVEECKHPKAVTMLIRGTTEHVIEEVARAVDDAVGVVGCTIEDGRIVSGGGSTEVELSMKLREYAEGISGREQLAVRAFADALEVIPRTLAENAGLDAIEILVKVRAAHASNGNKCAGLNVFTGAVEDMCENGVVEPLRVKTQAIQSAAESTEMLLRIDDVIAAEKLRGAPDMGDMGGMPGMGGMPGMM
# Sequence of Thyrotropin receptor (Homo sapiens) (P16473 whole entry, looked up): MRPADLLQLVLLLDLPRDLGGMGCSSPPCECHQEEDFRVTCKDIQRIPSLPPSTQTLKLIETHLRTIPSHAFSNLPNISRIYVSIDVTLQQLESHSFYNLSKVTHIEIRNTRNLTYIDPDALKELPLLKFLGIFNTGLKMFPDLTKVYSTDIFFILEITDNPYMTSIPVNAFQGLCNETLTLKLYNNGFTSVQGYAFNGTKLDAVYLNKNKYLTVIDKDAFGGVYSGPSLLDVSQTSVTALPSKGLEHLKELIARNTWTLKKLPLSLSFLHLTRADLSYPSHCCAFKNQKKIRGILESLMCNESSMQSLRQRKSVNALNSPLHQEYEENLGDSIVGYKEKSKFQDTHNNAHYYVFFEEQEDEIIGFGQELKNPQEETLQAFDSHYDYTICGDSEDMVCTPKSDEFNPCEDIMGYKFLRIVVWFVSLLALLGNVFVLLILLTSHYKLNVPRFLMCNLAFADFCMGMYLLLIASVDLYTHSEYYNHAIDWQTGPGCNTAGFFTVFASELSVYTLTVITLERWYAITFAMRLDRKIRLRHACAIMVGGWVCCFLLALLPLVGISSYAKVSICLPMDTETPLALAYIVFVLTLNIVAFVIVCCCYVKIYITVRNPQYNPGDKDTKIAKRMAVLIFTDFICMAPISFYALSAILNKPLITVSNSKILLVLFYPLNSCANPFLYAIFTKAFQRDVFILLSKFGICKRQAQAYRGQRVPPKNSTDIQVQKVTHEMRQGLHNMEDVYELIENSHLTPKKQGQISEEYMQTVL
SMILES,outcome [1],outcome [2],outcome [3],outcome [4],Potency [5],Potency [6],outcome [7],outcome [8],viability change [8],activation [9],outcome [10]
CCCNC(=O)NS(=O)(=O)c1ccc(Cl)cc1,inactive,inactive,inactive,inactive,inactive,inactive,inactive,inactive,-0.767%,,
CC1(C)CCC2=C(O1)c1ccccc1C(=O)C2=O,inactive,inactive,inactive,inactive,inactive,inactive,,,,-3.69% (inactive),
Clc1ccc(Cn2c(CN3CCCC3)nc3ccccc32)cc1,inactive,inactive,inactive,inactive,inactive,inactive,inactive,inactive,1.98%,-8.12% (inactive),inactive
COC(=O)[C@@H]1[C@H]2C[C@H]3c4[nH]c5ccccc5c4CCN3C[C@@H]2CC[C@@H]1O,inactive,inactive,inactive,inactive,17.8 µM (active),inactive,inactive,inactive,2.98%,0.625% (inactive),
O=C1NCC2(CCN(CCc3ccccc3)CC2)O1,inactive,inactive,inactive,inactive,inactive,,inactive,inactive,1.8%,0.562% (inactive),inactive
CC(C)NCC(O)COc1cccc2[nH]ccc12 (stereo unspecified),inactive,inactive,inactive,inactive,inactive,inactive,inactive,inactive,3.18%,-0.25% (inactive),
CC(=O)CCCCn1c(=O)c2c(ncn2C)n(C)c1=O,inactive,inactive,inactive,inactive,inactive,inactive,,inactive,-8.24%,-2.31% (inactive),inactive
CC(C)OC(=O)C(C)(C)Oc1ccc(C(=O)c2ccc(Cl)cc2)cc1,inactive,inactive,inactive,inactive,inactive,inactive,,inactive,3.23%,,
CCN(CC)C(=O)c1ccc(O)c(OC)c1,inactive,inactive,inactive,inactive,inactive,inactive,inactive,inactive,8.03%,0.938% (inactive),inactive
O=c1c(-c2ccc(O)cc2)coc2cc(O)ccc12,inactive,inactive,inactive,inactive,inactive,20.6 µM (active),,inactive,1.29%,,
O=C1NC(=O)C(c2ccccc2)(c2ccccc2)N1,inactive,inactive,inactive,inactive,inactive,inactive,inactive,inactive,-3.24%,0.438% (inactive),
COc1cccc(-c2cc(=O)c3ccccc3o2)c1N,inactive,inactive,inactive,inactive,inactive,2.91 µM (active),,inactive,-8.39%,-3.44% (inactive),
COc1ccccc1N1CCN(CCCNc2cc(=O)n(C)c(=O)n2C)CC1,inactive,inactive,inactive,inactive,inactive,inactive,inactive,inactive,-8.38%,-2.81% (inactive),inactive
CC(=O)c1ccc(S(=O)(=O)NC(=O)NC2CCCCC2)cc1,inactive,inactive,inactive,inactive,inactive,inactive,inactive,inactive,1.61%,0.188% (inactive),
CCN(CC)CCOC(=O)c1ccc(N)cc1,inactive,inactive,inactive,inactive,inactive,inactive,inactive,inactive,0.523%,-0.312% (inactive),inactive
O=c1cc(-c2ccc(O)cc2)oc2cc(O)cc(O)c12,inactive,inactive,inactive,inactive,inactive,,,inactive,-8.56%,0.5% (inactive),
CCN1CCC[C@H]1CNC(=O)c1cc(S(N)(=O)=O)ccc1OC,inactive,inactive,inactive,inactive,inactive,inactive,inactive,inactive,-14.1%,1% (inactive),inactive
CC(C)(C)c1ccc(C(O)CCCN2CCC(C(O)(c3ccccc3)c3ccccc3)CC2)cc1 (stereo unspecified),inactive,inactive,inactive,inactive,,inactive,,inactive,-16.1%,,inactive
O=C(O)CCc1nc(-c2ccccc2)c(-c2ccccc2)o1,inactive,inactive,inactive,inactive,inactive,inactive,inactive,,,-0.125% (inactive),inactive
CN(C)CCC(c1ccccc1)c1ccccn1 (stereo unspecified),inactive,inactive,inactive,inactive,inactive,inactive,inactive,inactive,3.7%,1.44% (inactive),inactive
CCN(CC)CCNC(=O)c1ccc(N)cc1,inactive,inactive,inactive,inactive,inactive,inactive,inactive,inactive,-14%,,
Cc1cccc(C)c1OCC(C)N (stereo unspecified),inactive,inactive,inactive,inactive,inactive,inactive,inactive,inactive,-6.18%,0.438% (inactive),inactive
COc1ccc(Cc2nccc3cc(OC)c(OC)cc23)cc1OC,inactive,,inactive,inactive,inactive,inactive,inactive,,,,inactive

SMILES,outcome [1],outcome [2],outcome [3],outcome [4],Potency [5],Potency [6],outcome [7],outcome [8],viability change [8],activation [9],outcome [10]
NC(N)=Nc1nc(CSCC/C(N)=N/S(N)(=O)=O)cs1,inactive,,inactive,inactive,inactive,inactive,inactive,inactive,-0.651%,,
C[N+](C)(C)CC(=O)O,inactive,,inactive,inactive,inactive,,inactive,inactive,8.76%,,
CCOC(=O)O[C@]1(C(=O)OCCl)CC[C@@H]2[C@H]3CCC4=CC(=O)C=C[C@]4(C)[C@@H]3[C@@H](O)C[C@@]21C,,,,,,,,,,,inactive
CCCCCN(C)CCC(O)(P(=O)(O)O)P(=O)(O)O,inactive,,inactive,inactive,inactive,inactive,inactive,inactive,-4.22%,,inactive
C[C@@H](O)[C@H]1C(=O)N2C(C(=O)O)=C(S[C@@H]3CN[C@H](C(=O)N(C)C)C3)[C@H](C)[C@H]12,,,,,,,,,,,inactive
Cc1cnc(C(=O)O)c[n+]1[O-],,,,,,,,,,,inactive
CC(=O)N[C@@H](CS)C(=O)O,inactive,inactive,inactive,,inactive,inactive,inactive,inactive,13.1%,,inactive
CCn1cc(C(=O)O)c(=O)c2ccc(C)nc21,inactive,,inactive,inactive,inactive,inactive,inactive,,,,
O=c1[nH]cnc2c1ncn2[C@H]1CC[C@@H](CO)O1,,,,,,,,,,,inactive
C[N+](C)(C)CCCCCC[N+](C)(C)C,inactive,,inactive,inactive,inactive,inactive,inactive,inactive,-1.95% and 3.05%,0.625% (inactive) and 0.562% (inactive),inactive
CC1(C)O[C@H]2C[C@@H]3[C@H]4CCC5=CC(=O)C=C[C@]5(C)[C@@]4(F)[C@@H](O)C[C@]3(C)[C@]2(C(=O)CO)O1,,,,,,,,,,,inactive
O=C(O)c1c(Cl)c(Cl)c(Cl)c(Cl)c1-c1c2cc(I)c(=O)c(I)c-2oc2c(I)c(O)c(I)cc12,,,,,,,,,,,inactive
O=C(NCCN1CCOCC1)c1ccc(Cl)cc1,inactive,,inactive,inactive,inactive,inactive,inactive,inactive,-1.31%,,
CCCCC1C(=O)N(c2ccccc2)N(c2ccccc2)C1=O,inactive,inactive,inactive,,inactive,inactive,inactive,inactive,-3.3%,1.38% (inactive),
CC(=O)O[C@]1(C(C)=O)CC[C@H]2[C@@H]3C=C(Cl)C4=CC(=O)[C@@H]5C[C@@H]5[C@]4(C)[C@H]3CC[C@@]21C,inactive,,inactive,,inactive,inactive,inactive,inactive,2.19%,,inactive
Clc1ccc(C(c2ccc(Cl)cc2)n2cc[n+](CC(OCc3ccc(Cl)cc3Cl)c3ccc(Cl)cc3Cl)c2)cc1 (stereo unspecified),inactive,,inactive,inactive,inactive,,,,,,
NCCS,inactive,,inactive,inactive,inactive,inactive,inactive,inactive,-10.7%,1.25% (inactive),inactive
CC/C(=C(\c1ccccc1)c1ccc(OCCN(C)C)cc1)c1ccccc1,inactive,inactive,,,inactive,inactive,inactive,inactive,7.91%,-2.75% (inactive),inactive
CC1=C(/C=C/C(C)=C/C=C/C(C)=C/C(=O)Nc2ccc(O)cc2)C(C)(C)CCC1,inactive,inactive,inactive,,,inactive,,,,-0.438% (inactive),inactive
O=C1Nc2ccc(Cl)cc2C(C#CC2CC2)(C(F)(F)F)O1 (stereo unspecified),,,,,,,,,,,inactive
O=C(O)Cc1cccc2ccccc12,,,,,,,,,,,inactive
COc1cc2ncnc(Nc3ccc(F)c(Cl)c3)c2cc1OCCCN1CCOCC1,,,,,,,,,,,inactive
